# Results: ChEMBL document CHEMBL4513216, “Probing the Open Global Health Chemical Diversity Library for Multistage-Active Starting Points for Next-Generation Antimalarials” (ACS Infect Dis, 2020)
# Among all 69,000 compounds or so, about 8,600 (12%) showed an effect of 50% or more. The full list was thinned out, with strong results kept by preference.
# System: Plasmodium berghei
# Test: Screen against P. berghei liver stage (PbLuc), transformed with Luciferase, at 10uM
# Format: functional, HepG2
# Settings: tested at 10 uM
row,SMILES,INHIBITION
1,COc1cc(C)ccc1OCC(=O)NS(=O)(=O)c1cccnc1,-16%
2,COCCc1noc(CN2CCCCC2Cn2cccn2)n1 (stereo not given),-2.33%
3,CCOCC1CN(Cc2cnn(C)c2)Cc2cnn(C)c21 (stereo not given),35.7%
4,CN1CC(C(=O)NCc2ccc(Br)cc2F)CC1=O (stereo not given),-18.5%
5,Cn1c(N2CCOCC2)nc2cc(C(=O)N3CCC(O)(CO)C3)ccc21 (stereo not given),44.7%
6,CCC(=O)N1CCC(c2nc(C)ncc2-c2ccncc2)CC1,19.2%
7,COCCCN1CC2(CCCCN2C(=O)c2ccsc2)CC1=O (stereo not given),20.7%
8,O=C1CC(N(C(=O)CCc2c[nH]c3ccccc23)C2CC2)C(=O)N1 (stereo not given),41.8%
9,CCOc1cc(CN2CCCC2)ccc1Oc1cccc(C#N)n1,47.6%
10,O=C(CCCC(=O)NCc1cccc(Br)c1)NCCN1CCCC1,17.5%
11,COc1ccc(N2CCC(NC(=O)c3sccc3C)CC2)cc1,45%
12,Cc1cnn(CC2CCCN2C(=O)CCc2ccco2)c1 (stereo not given),45.9%
13,CCN(CCO)C(=O)c1cc(Cn2c(C)nc3ccccc32)[nH]n1,24.9%
14,Cc1cc(NC(=O)CN2CCn3c(C)nnc3C2)no1,45.1%
15,Cc1ccc(CN2C[C@@H]3[C@@H](C(=O)NCC(C)C)CCS(=O)(=O)[C@@H]3C2)cc1,-36.9%
16,Cc1cc(N2CCC(Cc3cccnc3)C2)ncn1 (stereo not given),-2.09%
17,CN(C)c1ccc(C(=O)N2CCCC2c2noc(C3CC3)n2)nn1 (stereo not given),3.263%
18,Cc1cc(S(C)(=O)=O)c(C)c(S(=O)(=O)N2CCCCCC2)c1,36.4%
19,Cc1cc(N2Cc3cnn(CCO)c3C2)nc(-c2ccccc2)n1,-81.1%
20,Cc1nnc(SCC(=O)NCc2ccc3c(c2)CCC(=O)N3)s1,72.3%
21,O=C(C1CC1)N1Cc2[nH]nc(COCc3cccnc3)c2C1,11.6%
22,Fc1cccc(N2CCCC3(C2)CN(c2ncccn2)CCO3)c1 (stereo not given),80.5%
23,O=C(C1CCCOC1)N1CCN(CC(F)(F)F)c2ccccc21 (stereo not given),11.3%
24,CCC(CC)C(=O)N1CCN(Cc2cc(-c3ccncc3)nn2C)CC1,-8.12%
25,Cc1cc(N2CCOC(c3ccc(N(C)C)cn3)C2)nc(N)n1 (stereo not given),-0.6%

row,SMILES,INHIBITION
1,Cc1ncc(-c2ccnc(N3CCCCC3)n2)c(=O)[nH]1,28.6%
2,CCC[C@H]1CN(c2cncc(C(=O)N3CCCCC3)n2)C[C@@H]1N(C)C,-12.2%
3,O=C1CCC2(CCN(CC[C@@H](O)c3ccccc3)CC2)CN1CC1CC1,-51.7%
4,CCC(C)(C)NC(=O)CSCc1ccc(S(=O)(=O)N(C)C)o1,3.73%
5,Cc1nn(C)c(N2CCOCC2)c1CNC1CCc2ccccc21 (stereo not given),7.08%
6,Cc1nc(-c2ccnc(N3CCNCC3)n2)no1,-17%
7,COCCNC(=O)c1c(-n2cnnn2)sc2c1CCCC2,-6.42%
8,N#Cc1ncn(CCS(=O)(=O)c2ccc(Cl)cc2)n1,54.3%
9,COc1ccc(-n2ncc(C(C)NCc3cnc(SC)nc3)c2C)cc1 (stereo not given),7.6%
10,Cc1ncsc1C(=O)N(Cc1ccccc1)C1CC1,33.45%
11,Cc1ccc(N2CCOCC3(CCCN(c4ncc(F)cn4)C3)C2)nn1 (stereo not given),14.6%
12,CC(NC(=O)NCc1ccccc1Cl)c1ccccn1 (stereo not given),-49.5%
13,O=C1CCC(C(=O)N2CCOC(Cc3ccccc3Cl)C2)=NN1 (stereo not given),71.1%
14,Cc1nc(CN2CCCC2c2nc(C(C)C)no2)cs1 (stereo not given),36.8%
15,Cn1nc(C(=O)NC2CCCC2)cc1NC(=O)C1CC1,-22.8%
16,CSc1sc(NC(=O)Cc2c(C)nc(C)[nH]c2=O)nc1C,71.4%
17,O=C(Nc1cnccn1)[C@H]1CO[C@H]2CCN(c3ncc(F)cn3)C[C@H]2C1,27.3%
18,Cc1ocnc1C(=O)N1CC[C@@]2(O)CCN(C(=O)N3CCCC3)C[C@H]2C1,36.5%
19,Cc1noc(C2CN(Cc3ccc4c(c3)CCO4)C2)n1,-5.01%
20,Cc1ccc(-c2cn[nH]c2C2CCCN(c3ccnc(C)n3)C2)cc1 (stereo not given),65.3%
21,COc1ccc(COCC(=O)NC2CCc3nc(C)cn3C2)cc1 (stereo not given),21.7%
22,Cc1nn(C)c(C)c1CCC(=O)NCC1(C(N)=O)CCOCC1,26.4%
23,COCC(=O)Nc1ccc2c(c1)CN(C(=O)c1ccco1)CC2,-45.3%
24,CC(NC(=O)CSCC#N)c1ccc(Cl)cc1 (stereo not given),34.7%
25,COCc1ccc(CNc2cnn(C(C)(C)C)c(=O)c2Cl)cc1,54.7%

row,SMILES,INHIBITION
1,COCc1cc(CN(C)C(=O)c2c[nH]nc2-c2cccc(F)c2)n[nH]1,-11.2%
2,CC(=O)N1CCC2(CC1)CN(C(=O)c1cccnc1)c1ccc(F)cc12,34.9%
3,CCn1c(C)nnc1CN(C)C1CCN(Cc2nnc(C3CC3)o2)C1 (stereo not given),36.1%
4,O=C(N1CCCCC1)N1CCN(CC(O)c2ccccc2)CC1 (stereo not given),56.4%
5,Cc1ncoc1C(=O)N1CCOC(Cc2ccccc2)C1 (stereo not given),55%
6,CCN1CCN(C(=O)c2[nH]c3ccccc3c2Cl)[C@H]2CS(=O)(=O)C[C@H]21,-9.87%
7,CC1CCN(c2nc3cn(-c4ccc(F)cc4)c(=O)c-3c[nH]2)CC1,24.2%
8,COc1ccc(C2CCCN2Cc2nnnn2C2CC2)cc1OC (stereo not given),19.7%
9,c1cc(-c2nc(C3CCN(Cc4ccsc4)CC3)no2)ccn1,50.8%
10,CCOc1ccccc1C(=O)N(C)C(C)c1ccc(S(C)(=O)=O)cc1 (stereo not given),-162%
11,Cc1noc(C)c1CNc1cccc(C(=O)N(C)c2ccccc2)c1,59.1%
12,CN(C)CCN(Cc1ccc(C(F)(F)F)cc1)C(=O)c1cc[nH]n1,63.3%
13,Cc1cnn(CC2CCCN2Cc2noc(CC(C)C)n2)c1 (stereo not given),17.4%
14,COC(=O)c1ccoc1CN(C)CC(=O)N(C)C,22.8%
15,O=C(O)Cc1cccc(-n2ccnc2-c2ccc(F)c(Cl)c2)c1,-10.5%
16,CCc1n[nH]c(C2CN(Cc3nnc(C4CCC4)o3)CCO2)n1 (stereo not given),9.14%
17,O=C(NCc1nnc2n1CCC2)c1cccc(Br)c1,-57.5%
18,Cc1noc(C2CCCN(C(=O)c3scnc3Cl)C2)n1 (stereo not given),74.2%
19,CN(C)S(=O)(=O)N1C[C@@H]2C[C@H](C(=O)Nc3cccnc3)[C@H](C1)O2,43.9%
20,N#Cc1ccc(C(=O)NS(=O)(=O)c2ccc(F)c(F)c2)cc1,58.3%
21,O=C(NC1CCCN(CCCc2ccccc2)C1)c1ccc(Cl)s1 (stereo not given),35.1%
22,Cn1nc(Cn2ccnc2)c2c1CN(c1ncccn1)C2,3.88%
23,CSc1ccc(NCc2csc(CS(C)(=O)=O)n2)cc1F,17%
24,O=C1CNc2ncnc(N3CCN(c4ccccc4F)CC3)c2N1,59%
25,Cc1nn(C)c2nc(-c3ccccn3)nc(NCCC3CCCN3C)c12 (stereo not given),11.2%

row,SMILES,INHIBITION
1,CC(NC(=O)CCCn1cnc2ccccc2c1=O)c1ncn[nH]1 (stereo not given),11.1%
2,CN1C[C@@H](O)[C@]2(CCN(C(=O)OCc3ccccc3)C2)S1(=O)=O,1.8%
3,CCCn1cc(NC(=O)c2ccc(S(=O)(=O)CC)cc2)ccc1=O,60.3%
4,COc1ncc(CN2CCOC(Cc3cccc4ccccc34)C2)cn1 (stereo not given),-31.8%
5,CC(C)C(=O)N1CCC2(COCc3cnc(-c4cccnc4)nc32)C1 (stereo not given),17.7%
6,CCCc1nc(N2CCN(CC)CC2)c2c(n1)c(C)nn2CC,33.5%
7,COCCN1CC[C@@H]2CN(Cc3nccn3C)C[C@@H]2C1,28.7%
8,CC(C)CCc1n[nH]c(C(=O)O)c1Br,11.7%
9,Cc1ccc(OCCC(=O)N2CCC(c3nncn3C)CC2)c(C)c1,-17%
10,Cc1cc(CN(C)C(=O)CC(C)C)no1,-7.93%
11,CN(Cc1ccc2c(c1)OCCO2)Cc1nnnn1-c1ccccc1,51.2%
12,CCc1c(C(=O)NCC2CCS(=O)(=O)C2)cnn1-c1ccccc1 (stereo not given),4.71%
13,Cc1cnc(C)c(N2CCCC(C/C=C/c3ccccc3)(C(=O)O)C2)n1 (stereo not given),27.9%
14,c1cnc(N2CCC3(COCc4cnc(N5CCOCC5)nc43)C2)nc1 (stereo not given),68.3%
15,CN(CC(C)(CO)CO)C(=O)Nc1cc(Cl)cc(Cl)c1,26.515%
16,CCCc1nc(N2CCSCC2)c2c(n1)c(C)nn2CC,-3.47%
17,CN(C)[C@@H]1CO[C@H](CNC(=O)c2ccccc2)[C@H]1O,53%
18,CN(C)c1ncc(-c2cc(C(=O)NCCC#N)n(CC3CC3)c2)cn1,-2.35%
19,Cc1cnn(CCNCc2nnc(C3CC3)o2)c1,21.2%
20,CCNC(=O)C1CCCN(c2ccc(C#N)cc2C(F)(F)F)C1 (stereo not given),26.3%
21,CN1CCCC[C@@H]2[C@H]1[C@@H](c1ccccc1)CCN2C(=O)c1ccccc1,59.7%
22,COc1cc(C2(C(=O)N3CCN(CC(C)O)CC3)CC2)ccc1C (stereo not given),-17.8%
23,CCN(CC)C(=O)N1CCN(CCc2ccncc2)CC1,15.5%
24,CCNc1nnc(SCc2nnc(C(C)(C)C)o2)s1,-7.93%
25,Cn1cccc1C(=O)N1CCC2(CCCN2Cc2ccccc2)CC1,45.3%
